Laboratory results taken from PubChem BioAssay AID2314 (National Center for Advancing Translational Sciences (NCATS), 2010).
Among all 300,000 compounds or so, about 37,000 (12%) were called active. Rule as the data show it: active = max response mostly above about 13% (no sharp cut-off); inactive = mostly below about 14%. What follows is part of a selection rich in actives, with near analogues and random picks from the rest.

test: Cycloheximide Counterscreen for Small Molecule Inhibitors of Shiga Toxin; details: cell reporter, cycloheximide protein synthesis inhibition counterscreen; hits give high values; also: read at 38.3 µM for the half of the compounds with a filed dose; 0% is about no effect

Structure (SMILES)	max response
O=C(NC1C2CC3CC(C2)CC1C3)c1ccc(N2CCNCC2)c([N+](=O)[O-])c1 (stereo not drawn)	-2.96% (inactive)
Cc1ccc(N(CC(=O)Nc2cc(C)cc(C)c2)S(=O)(=O)c2cccc3nonc23)cc1	-2.6% (inactive)
CC1C(=O)Nc2ccc(S(=O)(=O)N3CCN(c4ccccc4F)CC3)cc2NC1=O (stereo not drawn)	-4.25% (inactive)
O=c1c(Cl)c(NC2CC2)cnn1-c1ccccc1	31.2% (active)
COc1cccc(NC(=O)N2C3CCCC2CC(NC(C)=O)C3)c1 (stereo not drawn)	-3.34% (inactive)
Cc1cccc(NS(=O)(=O)c2ccc(-c3cnc(C4CC4)o3)cc2)c1	-3% (inactive)
CCOc1ccccc1/C=N/Nc1nc2ccccc2o1	11.2% (active)
Nc1ccc(N=Nc2ccccc2Cl)c(N)n1	25.9% (active)
O=C(CN(Cc1ccccc1)C(=O)CCC(=O)Nc1ccccn1)NCCc1ccccc1	-3.42% (inactive)
COC(=O)c1sccc1NC(=O)COc1ccc(Cl)cc1	18% (active)
CC(C)CC(CC(C)C)=NNC(=O)c1ccc(CSc2nncn2C)cc1	-1.48% (inactive)
COc1ccc(S(=O)(=O)N/N=C\c2ccc(OC)c(COc3ccc(C)cc3[N+](=O)[O-])c2)cc1	-1.1% (inactive)
Cc1ccc(C(=O)COC(=O)CCN2C(=O)C3C4CCC(C4)C3C2=O)cc1C (stereo not drawn)	11.1% (inactive)
CC1CCC(C(C)C)C(=O)/C1=C\c1ccc(NC(=O)CCC(=O)O)cc1 (stereo not drawn)	-5.07% (inactive)
CCCc1nnc(NC(=O)CCC(=O)N2CCN(S(=O)(=O)c3ccc(OC)cc3)CC2)s1	-3.02% (inactive)
CN(CC(=O)NCc1ccncc1)S(=O)(=O)c1ccc(Br)cc1	-0.724% (inactive)
CC(c1ccccc1)(c1ccccc1)c1ccncc1	-5.73% (inactive)
O=C(COc1ccc(Cl)cc1)Nc1ccc2c(c1)OCO2	15.8% (active)
O=C(O)c1ccccc1C(=O)Nc1nc(-c2ccccc2)cs1	-3.4% (inactive)
COc1cccc(NC(=S)N(CCc2c(C)[nH]c3ccccc23)Cc2ccco2)c1	-1.95% (inactive)

Structure (SMILES)	max response
CCOc1nc(-c2ccc(OC)cc2)ccc1-c1noc(-c2cc(OC)c(OC)c(OC)c2)n1	8.08% (inactive)
CN(C)CCCNC(=O)c1cc(C(=O)Cc2ccc(Cl)cc2)c[nH]1	0.733% (inactive)
C=CCNC(=S)N/N=C/c1ccc(C)s1	31.5% (active)
COCc1ccc(CN2CCC(Oc3ccc(C(=O)NCc4ccccn4)cc3)CC2)o1	17.2% (inactive)
O=C(Nc1ccc(Cl)cc1)Nc1nnc(/C=C/c2ccccc2)s1	6.47% (inactive)
Cc1ccc(CN2CCNC(=O)C2CC(=O)NCc2csc(C(C)C)n2)cc1 (stereo not drawn)	-3.12% (inactive)
O=C(COC(=O)c1cc(=O)[nH]c2ccccc12)Nc1nc(-c2cccc(Br)c2)cs1	0.762% (inactive)
COc1ccccc1NC(=O)C1=C(C)Nc2nc3ccccc3n2C1c1cccs1 (stereo not drawn)	-6.14% (inactive)
COc1ccc(C)cc1NC(=O)CNCc1cccs1	8.07% (inactive)
O=C(NCc1cn2ccsc2n1)Nc1cccc(Cl)c1	-2.26% (inactive)
Cc1nc2ccc(C(=O)N3CCN(c4ccccc4)CC3)cc2s1	-1.5% (inactive)
COC(=O)C1(C)NC(c2ccc(C)cc2)C2C(=O)N(c3ccc(F)cc3)C(=O)C21 (stereo not drawn)	1.36% (inactive)
CCCOc1ccc(NC(=O)CC2C(=O)N(C)C(=S)N2Cc2ccc3c(c2)OCO3)cc1 (stereo not drawn)	-2.42% (inactive)
O=C(O)C(c1ccccc1)N1C(=O)/C(=C\c2ccc(-c3cccc(Cl)c3)o2)SC1=S (stereo not drawn)	0.131% (inactive)
Cc1cc(C)nc(Nc2cc([N+](=O)[O-])ccc2C)n1	7.47% (inactive)
COc1ccc(S(=O)(=O)NCC(=O)NCc2cc(=O)n(C)c(=O)n2C)cc1F	-6.78% (inactive)
COCCNC(=O)COc1ccc(N(C)S(=O)(=O)c2ccc3ccccc3c2)cc1	-5.19% (inactive)
COC(=O)c1c(C)oc2ccc(N(C(=O)Oc3ccccc3)S(=O)(=O)c3ccccc3)cc12	-13.2% (inactive)
Cc1ccc2[nH]c(C(=O)O)c(NC(=O)c3ccccc3[N+](=O)[O-])c2c1	-2.43% (inactive)
Cn1c(=O)c2c(-c3cccc(Br)c3)c(C#N)c(N)nc2n(C)c1=O	1.41% (inactive)

Structure (SMILES)	max response
Cc1cccc[n+]1CC(=O)c1ccccc1	0.405% (inactive)
Cc1cc2c(cc1C)N(C(=O)CN1C(=O)c3ccccc3C1=O)C(C)(C)c1ssc(=S)c1-2	-0.934% (inactive)
O=C(Cn1nc(C(=O)O)c2ccccc2c1=O)Nc1ccc(F)cc1	5.62% (inactive)
NC(=O)C1CCN(CC(O)CSc2ccc(F)cc2)CC1 (stereo not drawn)	-5.01% (inactive)
CCOC(=O)C1CCN(C(=O)Nc2ccc(Cl)cc2)CC1	12.6% (inactive)
Cc1cc(C)nc(Nc2n[nH]c(-c3ccccc3N)n2)n1	52% (active)
COc1ccc(CN2CCC(=O)c3ccccc3S2(=O)=O)cc1	-4.16% (inactive)
Cc1cccc(C(=O)Nc2ccc3c(c2)C(=O)N(CC(C)C)C3=O)c1	10.4% (inactive)
COCCNC(=O)/C(C#N)=C/c1cccc(OCc2ccccc2)c1	4.87% (inactive)
CCCCNC(=O)CCn1nc(-c2ccc(Cl)cc2)ccc1=O	-0.835% (inactive)
CC1(C)C=C2[C@H]3CC[C@@H]4[C@@]5(C)CCC(=O)C(C)(C)[C@@H]5CC[C@@]4(C)[C@]3(C)CC[C@@]2(C(=O)O)CC1	4.36% (inactive)
CN(CC(=O)Nc1c(Cl)cccc1Cl)C(=O)CNC(=O)C1CCCCC1	5.73% (inactive)
Cn1c(NC(=O)c2ccc3c(c2)OCO3)cc(=O)n(C)c1=O	-4.72% (inactive)
CCCOC1CCCN(C(=O)c2cc(COc3cncc(Cl)c3)on2)C1 (stereo not drawn)	40.2% (active)
Cc1cccc(OCC(=O)Nc2ccccc2F)c1	44.1% (active)
COc1ccc(N2C(=O)c3ccccc3NC2c2ccc(OC)c(CN3CCOCC3)c2)cc1 (stereo not drawn)	28.2% (active)
Cc1nc(/N=C(\N)NC(=O)NC2CCCCC2)nc2ccccc12	8.1% (inactive)
CCOC(=O)c1[nH]c2ccc(OC)cc2c1NC(=O)CCN1CCN(Cc2ccccc2)CC1	2.39% (inactive)
